Giardia killer = kills Giardia lamblia; Giardia lamblia trophozoite viability; activity change, % at 7.66 µM, hits read low; actives 0.15% (n = 340,000); AID 540267; in the data active = activity change below about -80%; inconclusive = between about -30% and that limit;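 also: parasites exposed to compound for two days anaerobically before the ATP read; % is scaled to controls: 0 for no effect and ±100 for the full control effect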
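Giardia lamblia trophozoites (100 cells/well) were incubated with compounds for 48 h at 37 deg C under anaerobic conditions. Viability was read as ATP content by one-step luminescence after 15-30 min at room temperature.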
ATXN2 expr inh = ATXN2 expression inhibition; HEK-293 ATXN2-luciferase reporter, luminescence, 24 h; Potency, µM (top dose mostly 57 µM), inactives show at the top dose activity change, negative = inhibition, actives largely listed as inhibitors; actives 0.72% (n = 360,000); AID 1745845; also: potency is read from the fitted curve at half-maximal effect; % is scaled to controls: 0 for no effect and ±100 for the full control effect; nearly all actives have a fitted effect of over 55% in size
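ATXN2-luciferase reporter cells (luciferase flanked by upstream and downstream ATXN2 gene portions) were treated 24 h at 37 °C with compounds at up to 57 uM. SteadyGlo luminescence gave expression; GF-AFC fluorescence gave viability.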
HepG2 viability = kills HepG2 cells in TGF-b inhibitor counter-screen; actives 0.76% (n = 410,000); Potency, µM (top dose mostly 46.1 µM), for the others: top-dose activity change, negative = cytotoxicity, hits mostly cytotoxic; HepG2 CAGA-GFP viability, ATP luminescence, 18 h; AID 588856; also: potency is read from the fitted curve at half-maximal effect
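HepG2 CAGA-GFP cells (1000/well, DMEM with 1% FBS) received compound, then TGF-beta at 500 pg/mL final, and were incubated 18 hours at 37 degrees C. Viability was read by CellTiter-Glo luminescence. Media-only wells were set as complete cell-killing and DMSO as no toxicity.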
uPA surface inh = cell surface uPA generation inhibition; cell surface uPA generation assay, qHTS; Potency, µM (top dose mostly 38.3 µM), for inactives: top-dose activity change, negative = inhibition, actives largely listed as inhibitors; actives 0.31% (n = 330,000); AID 540303; active = well fitted inhibition curve with a large enough effect; inconclusive = small, poorly fitted or top-dose-only effect; inactive = no such curve, though single readings can be large or run the other way; tested in mouse RAW 264.7 cells; also: potency is read from the fitted curve at half-maximal effect; % is scaled to controls: 0 for no effect and ±100 for the full control effect; nearly all actives have a fitted effect of over 55% in size
S2 tox = viability counter-screen for ATXN expression inhibitors. S2 cells (HEK-293 line with an ATXN2-luciferase reporter) viability, CellTiter-Fluor protease fluorescence, 24 h. Potency, µM (top dose mostly 56.7 µM), hits mostly cytotoxic. actives 0.49% (n = 400,000); also: potency is read from the fitted curve at half-maximal effect; nearly all actives have a fitted effect of over 40% in size
TGFb SMAD3 inh = blocks TGF-b signaling; HepG2 CAGA-GFP TGF-b/SMAD3 reporter, GFP fluorescence, 18 h; TGF-beta stimulated, 500 pg/mL final; Potency, µM (highest dose often 46.1 µM), without a hit: top-dose activity, negative = inhibition, hits mostly inhibitors; actives 1.2% (n = 410,000); AID 588855; also: potency is read from the fitted curve at half-maximal effect; % is scaled to controls: 0 for no effect and ±100 for the full control effect; nearly all actives have a fitted effect of over 65% in size
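Inhibition was scored as loss of TGF-beta-induced (500 pg/mL final, 18 hours, 37 degrees C) GFP in HEPG2 cells carrying a CAGA-GFP reporter, in DMEM with 1% FBS. Well GFP was summed per cell; Activity was normalised to unstimulated and stimulated DMSO wells, then concentration-response fitting.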
The depositor's hits bear a star; i = inactive; ? = inconclusive; nt = no result shown. Compounds with a hit are over-represented: about 2.6% of the library has one in this group of screens. Unless noted, calls follow the shape of the dose curve; as a rule, active = well fitted curve in the direction sought with a large enough effect; inconclusive = small, poorly fitted or top-dose-only effect, or another doubt; inactive = no such curve, though single readings can be large; an effect the other way counts as inactive or inconclusive.

SMILES	Giardia killer	ATXN2 expr inh	HepG2 viability	uPA surface inh	S2 tox	TGFb SMAD3 inh
O=C(Nc1ccc(-c2nc3ccccc3[nH]2)cc1)C1CCCO1 (stereo not given)	?	-28.7%	7.08µM*	?	i	7.2%
Cc1nc2ccc(CN(C)c3ccc(C(=O)N[C@@H](CCC(=O)O)C(=O)O)s3)cc2c(=O)[nH]1	nt	0.1µM*	nt	nt	i	nt
O=C(NCCc1nnc2n1CCN(Cc1ccc3c(c1)CCO3)CC2)c1ccco1	nt	nt	nt	nt	i	nt
COc1ccc(OC)c(N(CCN2C(=O)c3ccccc3C2=O)C(=O)CCl)c1	nt	nt	-55.7%	nt	1.58µM*	?
C/C=C(\C)C(=O)OC1[C@H](OC(C)=O)C2(CO)C(CC1(C)C)C1=CCC3C4(C)CCC(O[C@@H]5O[C@H](C(=O)O)[C@@H](O[C@@H]6O[C@H](CO)[C@@H](O)[C@H](O)[C@H]6O)[C@H](O)[C@H]5O[C@H]5O[C@H](CO)[C@@H](O)[C@H](O)[C@H]5O)[C@](C)(CO)C4CCC3(C)[C@]1(C)C[C@H]2O (stereo not given in full)	-22.1	8.91µM*	-102.5%	?	14.1µM*	4.47µM*
COc1cc(=O)n2c(c1C(=O)NCc1nonc1C)CCN(C(=O)c1cccc(C)c1C)CC2	nt	nt	nt	nt	i	nt
CC1(C)CC(=O)C2=C(C1)NC1=C(C(=O)c3ccccc31)C2c1ccccc1 (stereo not given)	-5.6	3.1%	-8.5%	-15.0%	?	-13.7%
Cc1ccc(Cl)cc1N1CCN(C(=O)c2cnn(-c3ccc(Cl)cc3)c2C2CCNCC2)CC1	nt	31.6µM*	11.2µM*	nt	nt	?
Cc1c(C(=O)OCc2ccccc2)[nH]c2c1C(=O)CC(c1ccco1)C2 (stereo not given)	5.0	-13.0%	-44.0%	1µM*	?	2.51µM*
NCCCC[C@H](NC(=O)[C@@H]1CCCN1C(=O)[C@@H]1CSSC[C@H](N)C(=O)N[C@@H](Cc2ccc(O)cc2)C(=O)N[C@@H](Cc2ccccc2)C(=O)N[C@@H](CCC(N)=O)C(=O)N[C@@H](CC(N)=O)C(=O)N1)C(=O)NCC(N)=O	nt	nt	nt	nt	i	nt
CCOC(=O)CSc1nnc2n(-c3ccccc3)c(=O)c3c4c(sc3n12)COC(C(C)C)C4 (stereo not given)	nt	3.9%	16.7%	nt	i	32.7%
N#Cc1ccc(NC(=O)COc2ccccc2C(=O)Nc2ccccc2)cc1	nt	nt	-13.0%	nt	nt	-8.9%
COc1ccc2sc(-c3ccccc3OC)c(-c3ccc(SC)cc3)c2c1	nt	16.2%	nt	nt	i	nt
Oc1ccc(NC(=S)N=Nc2c(O)[nH]c3ccc(Br)cc23)cc1	4.5	?	22.4µM*	0.2%	?	?
CCCCN(CCCNC(=O)c1cc(Nc2cccc(SC)c2)nc2ccccc12)Cc1ccccc1	15.7	nt	12.6µM*	nt	nt	15.8µM*
Cc1ccnc2c(Cl)c(Cl)ccc12	nt	nt	4.1%	nt	nt	-0.3%
O=C(c1cccs1)N1CCN(c2cccc(Cl)c2)CC1	-21.0	-35.0%	-29.6%	-1.5%	i	-2.1%
CCC(C)S(=O)(=O)c1oc(-c2cccs2)nc1S(=O)(=O)c1ccccc1 (stereo not given)	nt	nt	2µM*	nt	nt	1.12µM*
O=C1C(=O)C(c2cc(O)c(O)c(O)c2)Oc2cc(O)cc(O)c21 (stereo not given)	-25.3	nt	7.5%	nt	nt	-5.9%
Nc1nn(-c2ccccc2)c(N)c1N=Nc1ccccc1	0.7	74.7%	2.0%	5.01µM*	i	?
CSc1nnc(CNC(=O)/C=C/c2ccccc2Cl)n1-c1ccc(F)cc1	nt	nt	nt	nt	i	nt
Cc1ncc2c(c1CNC(=O)CN1CCCCC1)CCN(C(=O)c1ccc(F)cc1Cl)C2	nt	nt	nt	nt	i	nt
CC1(C)CC(=O)c2cc(C(=O)NCCc3ccccc3)c(=O)[nH]c2C1	nt	nt	-42.0%	nt	nt	-5.3%
Cc1ccc(NC(=O)CCNS(=O)(=O)c2cc(Br)cnc2N)cc1Cl	-9.4	-8.6%	-14.4%	7.9%	i	-27.8%
Cc1[nH]c(-c2ccc(F)cc2)cc1C(=O)N1CCN(c2ccc(Cl)cc2)CC1	-5.3	14.1µM*	-64.1%	-9.3%	?	?
CCC(=O)NC(c1cc(Cl)c2cccnc2c1O)C1CC1 (stereo not given)	-14.1	?	-22.8%	12.6µM*	?	2µM*
CCOc1ccc(Nc2c3ccccc3nc3ccccc23)cc1	0.5	11.2µM*	-53.3%	-17.3%	?	?

Screening data: PubChem, National Center for Advancing Translational Sciences (NCATS)
